# Where “and” joins values, the source holds several entries; their conditions need not be identical. Equal entries are not always repeated. The full ranking holds about 2,900 compounds; the median of “NF-kB SEAP reporter activity, fold change vs agonist alone” is about 0.99, and the highest 2% start at about 2.6. The entries come from a sample that favours the highest values as a whole.
# Legend:
# RAW-Dual [1] = assay: NF-kB SEAP reporter activity, fold change vs agonist alone; higher = enhanced NF-kB activity; conditions: library stock concentration (final ~1000-fold dilution): 10 mM
# Method in brief: (§1)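 Library stock was pin-tooled at 50 nL into 384-well plates of RAW-Dual macrophages (50,000 cells/well, DMEM), followed 1 h later by a PRR agonist, and the cells were kept at 37 °C, 5% CO2. Supernatant collected after 20 hours was read for IRF by QuantiLuc luminescence and for NF-κB by QuantiBlue absorbance at 620 nm. Reporter activity is fold change over agonist-alone wells, and a well counted as cytotoxic when its IncuCyte confluency was below 70% of agonist controls in both mask sets.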
# RAW-Dual [2] = assay: NF-kB SEAP reporter activity, fold change vs agonist alone; cytotoxicity flag (confluency mask): cytotoxic (confluency <70% of control); higher = enhanced NF-kB activity
# Method in brief: as §1
# RAW-Dual [3] = assay: NF-kB SEAP reporter activity, fold change vs agonist alone; cytotoxicity flag (confluency mask): not cytotoxic; higher = enhanced NF-kB activity
# Method in brief: as §1
# [4] = cytotoxicity flag (confluency mask): not cytotoxic, agonist: Imiquimod (TLR7) […]
# [5] = cytotoxicity flag (confluency mask): not cytotoxic, agonist: MPLA (TLR4) […]
# [6] = cytotoxicity flag (confluency mask): cytotoxic (confluency <70% of control), agonist: Imiquimod (TLR7) […]
# [7] = cytotoxicity flag (confluency mask): cytotoxic (confluency <70% of control), agonist: MPLA (TLR4) […]
# [8] = agonist: ODN 1826 (TLR9) 0.5 ug/mL
# [9] = agonist: Pam2CSK4 (TLR2/6) 0.1 ug/mL
# [10] = agonist: Pam3CSK4 (TLR2/1) 0.1 ug/mL
structure (smiles),measurement,setting,value
CC1COC2Cn3cc(C(=O)NCc4ccc(F)cc4F)c(=O)c(O)c3C(=O)N12 (stereo not drawn),NF-kB SEAP reporter activity,RAW-Dual [1]; [4],0.969
same,NF-kB SEAP reporter activity,RAW-Dual [1]; [5],1.11
CCC(=O)Nc1cccc(Oc2nc(Nc3ccc(N4CCN(C)CC4)cc3OC)ncc2Cl)c1,NF-kB SEAP reporter activity,RAW-Dual [1]; [6],1.1
same,NF-kB SEAP reporter activity,RAW-Dual [1]; [7],1.7
COc1cc(C(=O)NC2CCN(C)CC2)ccc1Nc1ncc2c(n1)N(C1CCCC1)CC(F)(F)C(=O)N2C (library stock concentration (final ~1000-fold dilution): 10 mM),NF-kB SEAP reporter activity,RAW-Dual [2]; agonist: LPS (TLR4) 0.1 ug/mL,5.16
same,NF-kB SEAP reporter activity,RAW-Dual [2]; [8],0.745
same,NF-kB SEAP reporter activity,RAW-Dual [2]; [9],1.3
same,NF-kB SEAP reporter activity,RAW-Dual [2]; [10],3.04
CCC1C(=O)N(C)c2cnc(Nc3ccc(C(=O)NC4CCN(C)CC4)cc3OC)nc2N1C1CCCC1 (stereo not drawn) (library stock concentration (final ~1000-fold dilution): 10 mM),NF-kB SEAP reporter activity,RAW-Dual [2]; agonist: LPS (TLR4) 0.1 ug/mL,0.276
same,NF-kB SEAP reporter activity,RAW-Dual [2]; [8],1.3
same,NF-kB SEAP reporter activity,RAW-Dual [2]; [9],1.54
same,NF-kB SEAP reporter activity,RAW-Dual [2]; [10],3.64
COc1cc(C(=O)NC2CCN(C)CC2)ccc1Nc1ncc2c(n1)N(C1CCCC1)CC(F)(F)C(=O)N2C,NF-kB SEAP reporter activity,RAW-Dual [1]; [6],1.71
same,NF-kB SEAP reporter activity,RAW-Dual [1]; [7],2.85
CCC1C(=O)N(C)c2cnc(Nc3ccc(C(=O)NC4CCN(C)CC4)cc3OC)nc2N1C1CCCC1 (stereo not drawn),NF-kB SEAP reporter activity,RAW-Dual [1]; [6],2.21
same,NF-kB SEAP reporter activity,RAW-Dual [1]; [7],0.949
C=CC(=O)Nc1cccc(Nc2nc(Nc3ccc(NC4CN(CCF)C4)cc3OC)ncc2C(F)(F)F)c1,NF-kB SEAP reporter activity,RAW-Dual [1]; [4],1.26
same,NF-kB SEAP reporter activity,RAW-Dual [1]; [5],1.53
Cc1cc(Nc2ncc3c(n2)N(C)C(=O)N(c2cc(NC(=O)c4cccc(C(F)(F)F)c4)ccc2C)C3)n(C)n1 (library stock concentration (final ~1000-fold dilution): 10 mM),NF-kB SEAP reporter activity,RAW-Dual [2]; agonist: LPS (TLR4) 0.1 ug/mL,0.283
same,NF-kB SEAP reporter activity,RAW-Dual [2]; [8],0.186
same,NF-kB SEAP reporter activity,RAW-Dual [2]; [9],0.0623
same,NF-kB SEAP reporter activity,RAW-Dual [2]; [10],0.124
COc1cc(OC2CCN(C)CC2)ccc1Nc1ncc2c(n1)n(C1CCCC1)c(=O)n2C (library stock concentration (final ~1000-fold dilution): 10 mM),NF-kB SEAP reporter activity,RAW-Dual [3]; agonist: LPS (TLR4) 0.1 ug/mL,1.17
same,NF-kB SEAP reporter activity,RAW-Dual [3]; [8],0.955
same,NF-kB SEAP reporter activity,RAW-Dual [3]; [9],0.964
same,NF-kB SEAP reporter activity,RAW-Dual [3]; [10],1.16
Cc1cc(Nc2ncc3c(n2)N(C)C(=O)N(c2cc(NC(=O)c4cccc(C(F)(F)F)c4)ccc2C)C3)n(C)n1,NF-kB SEAP reporter activity,RAW-Dual [1]; [6],0.128
same,NF-kB SEAP reporter activity,RAW-Dual [1]; [7],0.265
CCC(=O)Nc1cccc(Oc2nc(Nc3ccc(N4CCN(C)CC4)cc3OC)ncc2Cl)c1 (library stock concentration (final ~1000-fold dilution): 10 mM),NF-kB SEAP reporter activity,RAW-Dual [2]; agonist: LPS (TLR4) 0.1 ug/mL,1.65
same,NF-kB SEAP reporter activity,RAW-Dual [2]; [8],0.875
same,NF-kB SEAP reporter activity,RAW-Dual [2]; [9],0.603
same,NF-kB SEAP reporter activity,RAW-Dual [2]; [10],1.02
CCC1C(=O)N(C)c2cnc(Nc3ccc(C(=O)NC4CCC(N5CCN(CC6CC6)CC5)CC4)cc3OC)nc2N1C(C)C (stereo not drawn) (library stock concentration (final ~1000-fold dilution): 10 mM),NF-kB SEAP reporter activity,RAW-Dual [3]; agonist: LPS (TLR4) 0.1 ug/mL,5.71
same,NF-kB SEAP reporter activity,RAW-Dual [3]; [8],0.977
same,NF-kB SEAP reporter activity,RAW-Dual [3]; [9],1.95
same,NF-kB SEAP reporter activity,RAW-Dual [3]; [10],0.886
CCC1C(=O)N(C)c2cnc(Nc3ccc(C(=O)NC4CCC(N5CCN(CC6CC6)CC5)CC4)cc3OC)nc2N1C(C)C (stereo not drawn),NF-kB SEAP reporter activity,RAW-Dual [1]; [4],0.55
same,NF-kB SEAP reporter activity,RAW-Dual [1]; [5],0.684
COc1cc(OC2CCN(C)CC2)ccc1Nc1ncc2c(n1)n(C1CCCC1)c(=O)n2C,NF-kB SEAP reporter activity,RAW-Dual [1]; [4],1.11
same,NF-kB SEAP reporter activity,RAW-Dual [1]; [5],0.875
C=CC(=O)Nc1cccc(Nc2nc(Nc3ccc(NC4CN(CCF)C4)cc3OC)ncc2C(F)(F)F)c1 (library stock concentration (final ~1000-fold dilution): 10 mM),NF-kB SEAP reporter activity,RAW-Dual [3]; agonist: LPS (TLR4) 0.1 ug/mL,0.561
same,NF-kB SEAP reporter activity,RAW-Dual [3]; [8],0.536
same,NF-kB SEAP reporter activity,RAW-Dual [3]; [9],0.359
same,NF-kB SEAP reporter activity,RAW-Dual [3]; [10],0.725
Cl.Cl.OCCN1CCN(CC/C=C2/c3ccccc3Sc3ccc(C(F)(F)F)cc32)CC1 (library stock concentration (final ~1000-fold dilution): 10 mM),NF-kB SEAP reporter activity,RAW-Dual [2]; agonist: LPS (TLR4) 0.1 ug/mL,0.443
same,NF-kB SEAP reporter activity,RAW-Dual [2]; [8],0.412
same,NF-kB SEAP reporter activity,RAW-Dual [2]; [9],0.431
same,NF-kB SEAP reporter activity,RAW-Dual [2]; [10],0.63
Cl.Cl.OCCN1CCN(CC/C=C2/c3ccccc3Sc3ccc(C(F)(F)F)cc32)CC1,NF-kB SEAP reporter activity,RAW-Dual [1]; [6],1.58
same,NF-kB SEAP reporter activity,RAW-Dual [1]; [7],0.876
CC(=O)OC12COC1CC(O)C1(C)C(=O)C(O)C3=C(C)C(OC(=O)C(O)C(NC(=O)OC(C)(C)C)c4ccccc4)CC(O)(C(OC(=O)c4ccccc4)C21)C3(C)C (stereo not drawn) (library stock concentration (final ~1000-fold dilution): 10 mM),NF-kB SEAP reporter activity,RAW-Dual [3]; agonist: LPS (TLR4) 0.1 ug/mL,1.2
same,NF-kB SEAP reporter activity,RAW-Dual [3]; [8],0.995
same,NF-kB SEAP reporter activity,RAW-Dual [3]; [9],1.02
same,NF-kB SEAP reporter activity,RAW-Dual [3]; [10],0.841
CC(=O)OC12COC1CC(O)C1(C)C(=O)C(O)C3=C(C)C(OC(=O)C(O)C(NC(=O)OC(C)(C)C)c4ccccc4)CC(O)(C(OC(=O)c4ccccc4)C21)C3(C)C (stereo not drawn),NF-kB SEAP reporter activity,RAW-Dual [1]; [4],1.14
same,NF-kB SEAP reporter activity,RAW-Dual [1]; [5],1.24
CC(C(O)c1ccc(O)cc1)N1CCC(Cc2ccccc2)CC1.CC(C(O)c1ccc(O)cc1)N1CCC(Cc2ccccc2)CC1.O=C(O)C(O)C(O)C(=O)O (stereo not drawn),NF-kB SEAP reporter activity,RAW-Dual [1]; [4],1.14
same,NF-kB SEAP reporter activity,RAW-Dual [1]; [5],0.926
CC(C(O)c1ccc(O)cc1)N1CCC(Cc2ccccc2)CC1.CC(C(O)c1ccc(O)cc1)N1CCC(Cc2ccccc2)CC1.O=C(O)C(O)C(O)C(=O)O (stereo not drawn) (library stock concentration (final ~1000-fold dilution): 10 mM),NF-kB SEAP reporter activity,RAW-Dual [3]; agonist: LPS (TLR4) 0.1 ug/mL,1.19
same,NF-kB SEAP reporter activity,RAW-Dual [3]; [8],0.64
same,NF-kB SEAP reporter activity,RAW-Dual [3]; [9],1.04
same,NF-kB SEAP reporter activity,RAW-Dual [3]; [10],0.922
Cn1c(=O)cc(N2CCCC(N)C2)n(Cc2ccccc2C#N)c1=O (stereo not drawn),NF-kB SEAP reporter activity,RAW-Dual [1]; [4],1.08
Cn1c(=O)cc(N2CCCC(N)C2)n(Cc2ccccc2C#N)c1=O (stereo not drawn) (library stock concentration (final ~1000-fold dilution): 10 mM),NF-kB SEAP reporter activity,RAW-Dual [3]; agonist: LPS (TLR4) 0.1 ug/mL,1.04 and 1.31
same,NF-kB SEAP reporter activity,RAW-Dual [3]; [8],0.953 and 1.01
same,NF-kB SEAP reporter activity,RAW-Dual [3]; [9],1.16 and 1.1
same,NF-kB SEAP reporter activity,RAW-Dual [3]; [10],0.92 and 1.24
O=C(Nc1ccccc1C(=O)NC1CCCCNC1=O)c1cc2ccccc2s1 (stereo not drawn),NF-kB SEAP reporter activity,RAW-Dual [1]; [4],1.06
same,NF-kB SEAP reporter activity,RAW-Dual [1]; [5],1.16
O=C(Nc1ccccc1C(=O)NC1CCCCNC1=O)c1cc2ccccc2s1 (stereo not drawn) (library stock concentration (final ~1000-fold dilution): 10 mM),NF-kB SEAP reporter activity,RAW-Dual [3]; agonist: LPS (TLR4) 0.1 ug/mL,2.62
same,NF-kB SEAP reporter activity,RAW-Dual [3]; [8],1.04
same,NF-kB SEAP reporter activity,RAW-Dual [3]; [9],1.1
same,NF-kB SEAP reporter activity,RAW-Dual [3]; [10],1.47

# From the supplement of paper PMC10037445
